Results taken from PubChem BioAssay.
“And” between values parts separate entries of the source, which are not always exact repeats. Equal values may be shown once. The source made the active and inactive calls.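 How the source made its calls, unless noted: active means z-score of at least 1.8 in each of two replicates, scored against plate mean and spread of sample wells; inactive means the rest.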

Experiment: viability rescue of complex I mutant cybrids, primary screen, cell-based, galactose medium, ATP luminescence (AID 1645843);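 further: positive z means more ATP and so rescue of galactose-driven cybrid death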
Conditions: complex I mutant cybrid cells, 72 h, stronger effect = higher value

Row | Compound | z-score
1 | O=C(O)CCc1c[nH]c2ccccc12 | 0.56 (inactive)
2 | CCn1ncc(NC(=O)Cn2cc(-c3ncnc4ccsc34)cn2)n1 | -0.53 (inactive)
3 | CNc1nc(-c2cccc(OC)c2)ncc1F | -0.485 (inactive)
4 | O=C1CN(c2ncnc3sccc23)CCN1Cc1cccc(F)c1 | 3.78 (active)
5 | CC(C)(O/N=C(\C(=O)N[C@@H]1C(=O)N2C(C(=O)[O-])=C(C[n+]3ccccc3)CS[C@H]12)c1csc(N)n1)C(=O)O | 0.025 (inactive)
6 | COC(=O)CN1CCN(C(=O)Nc2n[nH]c(-c3ccco3)n2)CC1=O | 1.98 (inactive)
7 | Cn1c(=O)c2c(nc(N3CCNCC3)n2Cc2ccccc2)n(C)c1=O | 0.525 (inactive)
8 | O=c1c(-c2ccc(O)cc2)coc2cc(OC3OC(CO)C(O)C(O)C3O)ccc12 (stereo not drawn) | 0.515 (inactive)
9 | COc1ccc2nc(Cn3cnc4cc(F)ccc4c3=O)[nH]c2c1 | -0.39 (inactive)
10 | O=C1CN(c2ncnc3nc[nH]c23)CCN1Cc1cccc(F)c1 | -0.53 (inactive)
11 | Cc1cccc(C)c1OCC(=O)O | 0.75 (inactive)
12 | O=c1c2nccnc2ncn1Cc1scnc1-c1ccccc1 | -0.445 (inactive)
13 | CC(C)[N+]1(C)[C@@H]2CC[C@H]1CC(OC(=O)C(CO)c1ccccc1)C2 (stereo partly drawn) | 0.555 (inactive)
14 | O=C(O)c1ccccc1C(=O)O | 0.455 (inactive)
15 | CC(=O)NCC1CN(c2ccc(N3CCOCC3)c(F)c2)C(=O)O1 (stereo not drawn) | 0.65 (inactive)
16 | CO[C@H]1C[C@H](O[C@H]2[C@H](C)[C@@H](O[C@@H]3O[C@H](C)C[C@H](N(C)C)[C@H]3OC(C)=O)[C@@H](C)C[C@@]3(CO3)C(=O)[C@H](C)[C@@H](OC(C)=O)[C@@H](C)[C@@H](C)OC(=O)[C@@H]2C)O[C@@H](C)[C@@H]1OC(C)=O | 0.095 (inactive)
17 | C[C@@H]1CCC[C@H](C)N1NC(=O)c1ccc(Cl)c(S(N)(=O)=O)c1 | 0.85 (inactive)
18 | O=C(O)CNC(=O)c1cccc(O)c1 | 0.945 (inactive)
19 | COc1cc(N(C)CC2COc3ccccc3O2)nc(N)n1 (stereo not drawn) | -0.58 (inactive)
20 | Cc1nc2ccc(-c3ncnc4sccc34)cc2c(=O)[nH]1 | -0.465 (inactive)
21 | CC(C)C1=NOC(c2nc(-c3cccc4ccccc34)no2)C1 (stereo not drawn) | 2 (inactive)
22 | CCN(Cc1nccn1C)C(=O)c1cc(-c2cnc(C)nc2)nc2cc(F)ccc12 | -0.2 (inactive)
23 | COc1ccc(CC(C)NCC(O)c2ccc(O)c(NC=O)c2)cc1 (stereo not drawn) | -0.17 (inactive)
24 | NS(=O)(=O)c1ccc(C(=O)NCCn2cccn2)cc1 | -0.555 (inactive)

Experiment: LFS_MB_P medulloblastoma growth inhibition, cell-based, chromothripsis tumors, cisplatin or BGB combos (AID 1671449; in the data active means inhibition above about 80%;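 further: cells exposed for 96 hours; 0% = vehicle DMSO and 100% = killing by high DMSO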)
Conditions: LFS_MB_P medulloblastoma cells, at 0.5 µM, stronger effect = higher value

Row | Compound | inhibition
25 | CCOC(=O)NCCCC(=O)NCCc1ccccc1 | -22.5% (inactive) and -16.6% (inactive)
26 | C[C@@]1(c2nc3c(C(N)=O)cccc3[nH]2)CCCN1 | -30.4% (inactive) and -7.42% (inactive)
27 | O=C(NCC1(c2nc(-c3ccccc3)cs2)CCOCC1)c1cccc(-c2noc(C(F)(F)F)n2)c1 | 16.1% (inactive) and -6.25% (inactive)

Same assay, conditions: LFS_MB_P medulloblastoma cells, measured here: combination with BGB IC20, at 0.005 µM

Row | Compound | inhibition
28 | CCOC(=O)NCCCC(=O)NCCc1ccccc1 | -34.5% and -4.15%
29 | C[C@@]1(c2nc3c(C(N)=O)cccc3[nH]2)CCCN1 | 18.7% and -30.5%
30 | O=C(NCC1(c2nc(-c3ccccc3)cs2)CCOCC1)c1cccc(-c2noc(C(F)(F)F)n2)c1 | 1.8% and 4.15%

Same assay, conditions: LFS_MB_P medulloblastoma cells, measured here: combination with BGB IC40, at 0.005 µM

Row | Compound | inhibition
31 | CCOC(=O)NCCCC(=O)NCCc1ccccc1 | 74.6% and -15.4%
32 | C[C@@]1(c2nc3c(C(N)=O)cccc3[nH]2)CCCN1 | -17.7% and -33.9%
33 | O=C(NCC1(c2nc(-c3ccccc3)cs2)CCOCC1)c1cccc(-c2noc(C(F)(F)F)n2)c1 | 2.63% and 14.3%

Same assay, conditions: LFS_MB_P medulloblastoma cells, measured here: combination with BGB IC40, at 0.05 µM

Row | Compound | inhibition
34 | CCOC(=O)NCCCC(=O)NCCc1ccccc1 | -17.3% and -8.02%
35 | C[C@@]1(c2nc3c(C(N)=O)cccc3[nH]2)CCCN1 | 4.58% and -46.4%
36 | O=C(NCC1(c2nc(-c3ccccc3)cs2)CCOCC1)c1cccc(-c2noc(C(F)(F)F)n2)c1 | -10.8% and -1.22%

Same assay, conditions: LFS_MB_P medulloblastoma cells, measured here: combination with cisplatin, at 0.5 µM, stronger effect = higher value

Row | Compound | inhibition
37 | CCOC(=O)NCCCC(=O)NCCc1ccccc1 | -12.8% and -32.3%
38 | C[C@@]1(c2nc3c(C(N)=O)cccc3[nH]2)CCCN1 | -30.4% and -24.5%
39 | O=C(NCC1(c2nc(-c3ccccc3)cs2)CCOCC1)c1cccc(-c2noc(C(F)(F)F)n2)c1 | 3.22% and -32.3%

Same assay, conditions: LFS_MB_P medulloblastoma cells, measured here: combination with cisplatin, at 5 µM, stronger effect = higher value

Row | Compound | inhibition
40 | CCOC(=O)NCCCC(=O)NCCc1ccccc1 | -34.9% and -31.3%
41 | C[C@@]1(c2nc3c(C(N)=O)cccc3[nH]2)CCCN1 | -24.1% and -57.4%
42 | O=C(NCC1(c2nc(-c3ccccc3)cs2)CCOCC1)c1cccc(-c2noc(C(F)(F)F)n2)c1 | -16.9% and -3.34%

Experiment: HDN33 neuroblastoma growth inhibition, cell-based, chromothripsis tumors, cisplatin or BGB combos (AID 1671450; in the data active means inhibition above about 80%;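 further: cells exposed to compound for four days; 0% = vehicle DMSO and 100% = cell killing by high DMSO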)
Conditions: HDN33 neuroblastoma cells, BGB combo, at 5 µM, stronger effect = higher value

Row | Compound | inhibition
43 | CCOC(=O)NCCCC(=O)NCCc1ccccc1 | -65.3% and -26.9%
44 | C[C@@]1(c2nc3c(C(N)=O)cccc3[nH]2)CCCN1 | -38.7% and -21.7%
45 | O=C(NCC1(c2nc(-c3ccccc3)cs2)CCOCC1)c1cccc(-c2noc(C(F)(F)F)n2)c1 | -23% and 15.5%

Same assay, conditions: HDN33 neuroblastoma cells, at 0.5 µM, stronger effect = higher value

Row | Compound | inhibition
46 | CCOC(=O)NCCCC(=O)NCCc1ccccc1 | -38.5% (inactive) and -17.7% (inactive)
47 | C[C@@]1(c2nc3c(C(N)=O)cccc3[nH]2)CCCN1 | -18.6% (inactive) and -27.5% (inactive)
48 | O=C(NCC1(c2nc(-c3ccccc3)cs2)CCOCC1)c1cccc(-c2noc(C(F)(F)F)n2)c1 | -32.5% (inactive) and 16.4% (inactive)
